Measured values: PubChem BioAssay (Tox21)
Results filed as inconclusive are left out. A call without a number means that no potency is given here. Activity calls are given as the source filed them. Unless noted, calls follow the shape of the dose curve; as a rule, active = well fitted curve in the direction sought with a large enough effect in the repeat runs; inconclusive = weak or mixed curves; inactive = no such curve, though single readings can be large; an effect the other way counts as inactive or inconclusive.

Legend:
[1] = qHTS assay to identify small molecule antagonists of the glucocorticoid receptor (GR) signaling pathway - cell viability counter screen (AID 720693); also: nearly all actives have a fitted effect of over 55% in size
[2] = qHTS assay for identifying genotoxic compounds that show differential cytotoxicity against isogenic chicken DT40 cell lines with known DNA damage response pathways - wild type cell line (AID 743012); also: nearly all actives have a fitted effect of over 60% in size
In short: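 CellTiter-Glo luminescence readout of viability in wild type DT40 cells after 40 h compound exposure at 37 C/5% CO2; 300 cells/well; reagent incubated 30 min at room temperature before reading.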

[3] = qHTS assay for identifying genotoxic compounds that show differential cytotoxicity against isogenic chicken DT40 cell lines with known DNA damage response pathways - Rev3 mutant cell line (AID 743014); also: nearly all actives have a fitted effect of over 55% in size
[4] = qHTS assay to identify small molecule antagonists of the androgen receptor (AR) signaling pathway - cell viability counter screen (AID 743033; also: nearly all actives have a fitted effect of over 45% in size)
[5] = qHTS assay to identify small molecule antagonists of the androgen receptor (AR) signaling pathway using the MDA cell line - cell viability counter screen (AID 743041; also: nearly all actives have a fitted effect of over 45% in size)
In short: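 Cytotoxicity counter screen: MDA-kb2 AR-luc cells, compound + R1881, 16 h, 37C, 0% CO2; CellTiter-Fluor added at 15.5 h, fluorescence read after 30 min.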

[6] = qHTS assay to identify small molecule antagonists of the thyroid receptor (TR) signaling pathway - cell viability counter screen (AID 743064); also: nearly all actives have a fitted effect of over 50% in size
In short: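 Compounds were tested on GH3.TRE-Luc cells in the presence of T3 at 1 nM final. Following 23.5 h at 37 °C, cell viability was quantified by CellTiter-Fluor.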

[7] = tested on: thyroid hormone receptor (rat, GH3 cells); assay: qHTS assay to identify small molecule agonists of the thyroid receptor (TR) signaling pathway (AID 743066; calls by dose curve)
[8] = target: Estrogen receptor (Homo sapiens) (UniProt P03372); assay: qHTS assay to identify small molecule antagonists of the estrogen receptor alpha (ER-alpha) signaling pathway (AID 743069; active = well fitted curve in the direction sought with a large enough effect in the signal ratio in the repeat runs, not every such curve was filed as active; the % refers to the signal ratio)
Sequence of Estrogen receptor (Homo sapiens) (P03372 whole entry, looked up): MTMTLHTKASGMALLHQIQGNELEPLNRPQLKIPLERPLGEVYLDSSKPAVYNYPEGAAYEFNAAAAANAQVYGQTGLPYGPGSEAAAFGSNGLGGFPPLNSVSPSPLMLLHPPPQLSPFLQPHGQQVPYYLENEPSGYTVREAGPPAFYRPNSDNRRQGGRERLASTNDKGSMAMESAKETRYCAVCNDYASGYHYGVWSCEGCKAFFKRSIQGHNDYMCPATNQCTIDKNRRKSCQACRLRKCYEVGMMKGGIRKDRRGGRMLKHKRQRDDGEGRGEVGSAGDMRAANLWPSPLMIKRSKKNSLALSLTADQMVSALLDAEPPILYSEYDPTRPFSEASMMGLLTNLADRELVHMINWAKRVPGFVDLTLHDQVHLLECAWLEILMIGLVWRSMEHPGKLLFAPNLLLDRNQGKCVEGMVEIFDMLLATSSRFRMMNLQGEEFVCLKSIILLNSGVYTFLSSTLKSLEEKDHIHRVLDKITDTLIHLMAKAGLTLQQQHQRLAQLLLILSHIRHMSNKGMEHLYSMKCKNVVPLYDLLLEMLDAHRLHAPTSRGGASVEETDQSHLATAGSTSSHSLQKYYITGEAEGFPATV
In short: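 Beta-lactamase FRET fluorescence is read after 2 hr at room temperature with LiveBLAzer B/G substrate. Before that, ER-alpha-bla HEK293 cells sit 4 hr after plating, then receive compound plus 17beta-estradiol and incubate 18 hr at 37C.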

[9] = qHTS assay to identify small molecule antagonists of the estrogen receptor alpha (ER-alpha) signaling pathway - cell viability counter screen (AID 743074; calls by dose curve;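 also: HEK293 cells carrying ER-alpha-UAS-bla reporter stimulated with 17beta-estradiol; nearly all actives have a fitted effect of over 45% in size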)
[10] = target: Estrogen receptor (Homo sapiens) (UniProt P03372); assay: qHTS assay to identify small molecule agonists of the estrogen receptor alpha (ER-alpha) signaling pathway (AID 743075; calls by dose curve;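 also: HEK293 GripTite cells with ER-alpha and UAS-driven beta-lactamase reporter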)
[11] = target: Estrogen receptor (Homo sapiens) (UniProt P03372); assay: qHTS assay to identify small molecule agonists of the estrogen receptor alpha (ER-alpha) signaling pathway using the BG1 cell line (AID 743079); also: nearly all actives have a fitted effect of over 20% in size
[12] = qHTS assay to identify small molecule antagonists of the estrogen receptor alpha (ER-alpha) signaling pathway using the BG1 cell line (AID 743080; calls by dose curve;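 also: BG1 cells stimulated with 17beta-estradiol alongside compound; series mostly up to about 70 µM; nearly all actives have a fitted effect of over 25% in size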)
In short: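 Seeding, 24 h rest, compound transfer from DMSO, 17beta-estradiol addition, 21.5 h incubation, CellTiter-Fluor (30 min, 37 C), then ONE-Glo (30 min, room temperature): this sequence was run on BG1-Luc-4E2 reporter cells.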

[13] = qHTS assay to identify small molecule antagonists of the estrogen receptor alpha (ER-alpha) signaling pathway using the BG1 cell line - cell viability counter screen (AID 743081);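 also: compound given together with 17beta-estradiol as the ER stimulus; series mostly up to about 70 µM; nearly all actives have a fitted effect of over 45% in size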
Aromatase (Homo sapiens) = Aromatase (Homo sapiens) (UniProt P11511); assay: qHTS assay to identify aromatase inhibitors (AID 743083); also: series mostly up to about 70 µM; nearly all actives have a fitted effect of over 55% in size
Sequence of Aromatase (Homo sapiens) (P11511 whole entry, looked up): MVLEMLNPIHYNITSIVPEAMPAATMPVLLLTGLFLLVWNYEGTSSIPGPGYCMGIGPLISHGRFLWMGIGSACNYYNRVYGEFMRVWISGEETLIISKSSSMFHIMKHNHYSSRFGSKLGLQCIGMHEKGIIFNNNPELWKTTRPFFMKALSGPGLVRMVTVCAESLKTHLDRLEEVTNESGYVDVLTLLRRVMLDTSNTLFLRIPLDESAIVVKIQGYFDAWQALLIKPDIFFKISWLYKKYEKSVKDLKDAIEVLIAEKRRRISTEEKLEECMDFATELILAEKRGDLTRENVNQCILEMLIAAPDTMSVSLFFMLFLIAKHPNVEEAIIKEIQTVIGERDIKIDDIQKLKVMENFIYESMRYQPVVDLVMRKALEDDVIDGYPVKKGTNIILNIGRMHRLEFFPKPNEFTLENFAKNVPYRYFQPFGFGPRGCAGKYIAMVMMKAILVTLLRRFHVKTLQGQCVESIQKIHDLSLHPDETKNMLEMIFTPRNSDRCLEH

[14] = qHTS assay to identify aromatase inhibitors - cell viability counter screen (AID 743084);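 also: cells stimulated with testosterone during compound exposure; nearly all actives have a fitted effect of over 55% in size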; also: potency is read from the fitted curve at half-maximal effect
[15] = qHTS assay for identifying genotoxic compounds that show differential cytotoxicity against isogenic chicken DT40 cell lines with known DNA damage response pathways - Rad54/Ku70 mutant cell line (AID 743015); also: nearly all actives have a fitted effect of over 60% in size
[16] = target: Androgen receptor (Homo sapiens) (UniProt P10275); assay: qHTS assay to identify small molecule antagonists of the androgen receptor (AR) signaling pathway (AID 743035; active = well fitted inhibition curve with a large enough effect in the signal ratio in the repeat runs, not every such curve was filed as active; the % refers to the signal ratio)
Sequence of Androgen receptor (Homo sapiens) (P10275 whole entry, looked up): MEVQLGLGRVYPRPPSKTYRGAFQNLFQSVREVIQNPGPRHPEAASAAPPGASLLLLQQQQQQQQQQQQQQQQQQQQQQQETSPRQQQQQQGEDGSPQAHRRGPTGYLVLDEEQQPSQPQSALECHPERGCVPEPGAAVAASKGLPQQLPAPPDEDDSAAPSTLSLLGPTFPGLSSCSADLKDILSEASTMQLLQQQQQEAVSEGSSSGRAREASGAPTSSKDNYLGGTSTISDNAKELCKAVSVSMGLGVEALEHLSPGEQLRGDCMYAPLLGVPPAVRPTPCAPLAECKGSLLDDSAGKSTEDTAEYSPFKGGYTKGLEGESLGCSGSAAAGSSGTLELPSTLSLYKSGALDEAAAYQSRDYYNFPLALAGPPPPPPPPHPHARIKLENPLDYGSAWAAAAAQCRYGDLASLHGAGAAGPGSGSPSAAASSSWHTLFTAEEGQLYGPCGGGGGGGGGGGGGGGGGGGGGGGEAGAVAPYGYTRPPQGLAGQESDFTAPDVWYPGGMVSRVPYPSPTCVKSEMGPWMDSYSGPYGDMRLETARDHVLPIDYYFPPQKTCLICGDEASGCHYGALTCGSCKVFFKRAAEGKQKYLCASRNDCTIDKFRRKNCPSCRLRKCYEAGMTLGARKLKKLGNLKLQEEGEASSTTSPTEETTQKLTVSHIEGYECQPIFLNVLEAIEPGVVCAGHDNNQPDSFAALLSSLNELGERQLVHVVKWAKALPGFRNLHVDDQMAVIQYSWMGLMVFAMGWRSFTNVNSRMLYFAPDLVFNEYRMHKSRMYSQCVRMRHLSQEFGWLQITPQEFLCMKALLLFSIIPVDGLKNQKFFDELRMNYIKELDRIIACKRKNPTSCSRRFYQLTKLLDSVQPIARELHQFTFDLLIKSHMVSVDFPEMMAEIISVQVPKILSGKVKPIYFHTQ
In short: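 AR-bla HEK293 reporter cells; 4 h settle at 37C/5% CO2; compound + R1881 agonist, 16 h at 37C; LiveBLAzer B/G FRET substrate 2 h RT; fluorescence intensity read. qHTS format.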

[17] = target: Androgen receptor (Homo sapiens) (UniProt P10275); assay: qHTS assay to identify small molecule agonists of the androgen receptor (AR) signaling pathway (AID 743036; active = well fitted activation curve with a large enough effect in the signal ratio in the repeat runs, with a control signal flat, not every such curve was filed as active; the % refers to the signal ratio)
In short: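 Beta-lactamase under UAS control, stably integrated in HEK293 GripTite cells, reports receptor activation. After 16 h compound treatment, cells received FRET substrate for 2 h at room temperature before fluorescence reading.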

[18] = target: Androgen receptor (Homo sapiens) (UniProt P10275); assay: qHTS assay to identify small molecule antagonists of the androgen receptor (AR) signaling pathway using the MDA cell line (AID 743042; also: nearly all actives have a fitted effect of over 55% in size)
In short: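 MDA-kb2 breast carcinoma cells carrying MMTV-luciferase (AR/GR responsive) were co-treated with compounds and the agonist R1881 for 16 h at 37C. Inhibition read as ONE-Glo luminescence; CellTiter-Fluor fluorescence measured in parallel for cytotoxicity.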

[19] = qHTS assay to identify small molecule antagonists of the thyroid receptor (TR) signaling pathway (AID 743065)
In short: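 GH3.TRE-Luc rat pituitary cells (two TREs driving luciferase) were dosed with compound, then stimulated with 1 nM T3 (final) for 23.5 h at 37 C. ONE-Glo luminescence was the read-out, with CellTiter-Fluor fluorescence as the cytotoxicity counter-screen.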

SMILES	Potency [1]	Potency [2]	Potency [3]	outcome [4]	outcome [5]	Potency [6]	Potency [7]	Potency [8]	Potency [9]	Potency [10]	Potency [11]	outcome [12]	outcome [13]	outcome (Aromatase (Homo sapiens))	Potency [14]	Potency [15]	Potency [16]	outcome [17]	outcome [18]	Potency [19]
CC(C)COC(=O)/C=C/c1ccccc1	inactive	inactive	inactive	inactive	inactive	inactive	inactive	inactive	inactive	inactive	inactive	inactive	inactive	–	–	–	–	–	–	–
CC1CCC(C(C)(C)S)C(=O)C1 (stereo unspecified)	inactive	inactive	inactive	inactive	inactive	inactive	inactive	inactive	inactive	inactive	inactive	inactive	inactive	inactive	inactive	–	–	–	–	–
Cc1nc2ccccc2c(=O)o1	inactive	inactive	inactive	inactive	inactive	–	inactive	inactive	inactive	inactive	inactive	inactive	inactive	inactive	inactive	–	–	–	–	–
CC(C)=CC(C)(C)C	inactive	inactive	inactive	inactive	inactive	–	inactive	–	inactive	–	–	–	inactive	–	–	inactive	–	–	–	–
CNC(=O)NC	inactive	inactive	–	inactive	inactive	inactive	inactive	inactive	inactive	inactive	inactive	inactive	inactive	inactive	inactive	inactive	inactive	inactive	inactive	–
CCN1CN(CC)CN(CC)C1	inactive	inactive	inactive	inactive	inactive	inactive	inactive	inactive	inactive	inactive	inactive	–	inactive	inactive	inactive	–	–	–	–	inactive
Cc1ccccc1C	inactive	inactive	inactive	inactive	inactive	–	–	inactive	inactive	inactive	inactive	–	inactive	inactive	inactive	inactive	–	–	–	–
CCc1nccnc1C	inactive	inactive	inactive	inactive	inactive	inactive	inactive	inactive	inactive	inactive	inactive	inactive	inactive	inactive	inactive	–	–	–	–	inactive
CCCCC(=O)N(C)C	inactive	inactive	–	inactive	inactive	inactive	inactive	inactive	inactive	inactive	inactive	inactive	inactive	inactive	inactive	inactive	–	–	–	inactive
F[Si-2](F)(F)(F)(F)F	inactive	inactive	inactive	inactive	inactive	inactive	inactive	inactive	inactive	inactive	inactive	inactive	inactive	inactive	inactive	–	–	–	–	inactive
C=COCCOCCOC=C	inactive	inactive	inactive	inactive	inactive	inactive	inactive	–	inactive	–	–	–	inactive	inactive	inactive	–	–	–	–	inactive
NC(=O)NNC(N)=O	inactive	inactive	inactive	inactive	inactive	–	inactive	inactive	inactive	inactive	inactive	–	inactive	inactive	inactive	inactive	–	–	–	inactive
NS(=O)(=O)c1ccccc1OC(F)(F)F	inactive	inactive	inactive	inactive	inactive	inactive	–	–	inactive	–	–	–	inactive	inactive	inactive	inactive	–	–	–	–
COc1cc(C=O)ccc1OC(=O)C(C)C	inactive	inactive	inactive	inactive	inactive	inactive	inactive	–	inactive	–	–	–	inactive	inactive	inactive	–	–	–	–	inactive
CC1=NN(c2ccc(S(=O)(=O)O)cc2)C(=O)C1N=Nc1ccccc1 (stereo unspecified)	inactive	inactive	inactive	inactive	–	–	inactive	inactive	inactive	inactive	inactive	inactive	–	inactive	54.5 µM (active)	inactive	–	–	–	–
O=[Si]=O	inactive	inactive	inactive	inactive	inactive	inactive	inactive	inactive	inactive	inactive	inactive	inactive	inactive	inactive	inactive	–	–	–	–	inactive
CCCCCCCCCCCCOC(C)=O	inactive	inactive	inactive	inactive	inactive	inactive	inactive	inactive	inactive	inactive	inactive	inactive	inactive	inactive	inactive	–	–	–	–	inactive
C=C(C)[C@@H]1CC[C@@H](C)C[C@@H]1O	inactive	inactive	inactive	inactive	inactive	inactive	–	–	inactive	–	–	–	inactive	inactive	inactive	inactive	–	–	–	–
O=C(O)c1ccccc1C(=O)OCc1ccccc1	inactive	inactive	–	inactive	inactive	inactive	inactive	inactive	–	inactive	inactive	–	inactive	inactive	inactive	inactive	–	inactive	inactive	inactive
Cc1cccc(NC(=S)N(C)C)c1	inactive	inactive	inactive	inactive	inactive	inactive	inactive	–	inactive	–	–	–	inactive	–	–	–	–	–	–	–
